High-throughput results as filed in PubChem BioAssay.
Only some compounds are listed: those with a hit (about 7.4% of all), similar ones and a draw of the others.
SNCA expr inh: inhibitors of alpha-synuclein (SNCA) gene expression | HEK-293 SNCA-luciferase knock-in, luminescence, 24 h | AID 1671194 | Potency, µM (doses to about 57.2 µM), inactives show top-dose activity change, negative = inhibition, actives largely listed as inhibitors | 0.17% of 140,000 active;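 note: plate controls were DMSO cells for no effect and cell-free wells for full effect; nearly all actives have a fitted effect of over 45% in size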
NPR1 antag: blocks ANP-stimulated signaling of human Npr1 receptor. P16066. Potency, µM (titrated, usually from 46.3 µM), without a hit: top-dose activity change, negative = inhibition, actives largely listed as inhibitors. 1.6% of 76,000 active. HEK293 hNpr1 GloSensor cGMP, ANP-stimulated luminescence; calls by dose curve; note: % is set by controls: 0 for no effect and ±100 for the full control effect; nearly all actives have a fitted effect of over 60% in size
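Compound pre-incubated 30 min at room temperature on GloSensor-loaded HEK293 cells stably carrying hNpr1 and the pGS-40F cGMP biosensor. Stimulation uses hNppA at 0.1 nM final; luminescence is taken at baseline and 20 min post-agonist.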
FLuc inh: Photinus pyralis luciferase inhibition. P08659. purified P. pyralis luciferase, luminescence, biochemical. Potency, µM (series often up to 115 µM), most hits filed as inhibitors. 2.5% of 76,000 active; note: % is set by controls: 0 for no effect and ±100 for the full control effect; nearly all actives have a fitted effect of over 65% in size
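Inhibitors were tested against purified firefly luciferase in a biochemical, low-substrate format (both substrates at 10uM) and luminescence measured with a CCD imager.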
NIH3T3 tox: kills NIH 3T3 cells; 4.3% of 94,000 active; NIH 3T3 viability, CellTiter-Glo ATP luminescence, 48-72 h; Potency, µM (doses to about 96.7 µM), without a hit: at the highest dose activity change, negative = cytotoxicity, hits mostly inhibitors; note: % is set by controls: 0 for no effect and ±100 for the full control effect; nearly all actives have a fitted effect of over 55% in size
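Luminescent ATP readout (CellTiter-Glo, 10 min RT) after 48 or 72 hr compound exposure of NIH 3T3 cells seeded at 400 cells/well in 1536-well format; quantitative HTS.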
HEK cytotox: HEK 293 cell cytotoxicity | 6.6% of 94,000 active | AID 1345083 | Potency, µM (titrated, usually from 115 µM), for the others: at the highest dose activity change, negative = cytotoxicity, hits mostly inhibitors | HEK 293 viability, ATP luminescence (CellTiter-Glo), 48-72 h; note: % is set by controls: 0 for no effect and ±100 for the full control effect; nearly all actives have a fitted effect of over 60% in size
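Luminescence from cellular ATP, measured with CellTiter-Glo, indicates HEK 293 viability. Cells plated at 250 cells/well are treated with compound for 48 or 72 hr at 37 degree Celsius before reagent addition.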
SNCA viab count: reduces viability of HEK-293 SNCA reporter cells. HEK-293-SNCA-luc viability, GF-AFC fluorescence, 24 h. Potency, µM (doses to about 57.1 µM), inactives show at the top dose activity change, negative = cytotoxicity, hits mostly cytotoxic. 0.12% of 150,000 active. AID 1671193;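 note: 0% = DMSO-treated cells and -100% = medium-only wells without cells; nearly all actives have a fitted effect of over 30% in size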
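HEK-293-SNCA-luc cells (1500/well) plated 24 h, then exposed 24 h to a dilution series; GF-AFC added 30 min at 37C, fluorescence 405/540 nm; normalised to medium-only and DMSO wells, Hill fit.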
Npr1 antag conf: hNpr1 antagonism, confirmation assay | shares compounds with NPR1 antag | HEK293 hNpr1 cGMP GloSensor luminescence, ANP-stimulated | Potency, µM (doses to about 57.6 µM), inactives show at the top dose activity change, negative = inhibition, hits mostly inhibitors | 76% of 1,400 active | AID 1347044; calls by dose curve; note: nearly all actives have a fitted effect of over 70% in size
NPR2 antag: antagonizes human Npr2, subtype selectivity check; shares compounds with NPR1 antag; HEK293 hNpr2 GloSensor cGMP luminescence, CNP-stimulated; Potency, µM (titrated, usually from 57.6 µM), inactives show at the highest dose activity change, negative = inhibition, hits mostly inhibitors; 67% of 1,400 active; calls by dose curve; note: nearly all actives have a fitted effect of over 70% in size
Target sequence (P20594 whole entry, looked up): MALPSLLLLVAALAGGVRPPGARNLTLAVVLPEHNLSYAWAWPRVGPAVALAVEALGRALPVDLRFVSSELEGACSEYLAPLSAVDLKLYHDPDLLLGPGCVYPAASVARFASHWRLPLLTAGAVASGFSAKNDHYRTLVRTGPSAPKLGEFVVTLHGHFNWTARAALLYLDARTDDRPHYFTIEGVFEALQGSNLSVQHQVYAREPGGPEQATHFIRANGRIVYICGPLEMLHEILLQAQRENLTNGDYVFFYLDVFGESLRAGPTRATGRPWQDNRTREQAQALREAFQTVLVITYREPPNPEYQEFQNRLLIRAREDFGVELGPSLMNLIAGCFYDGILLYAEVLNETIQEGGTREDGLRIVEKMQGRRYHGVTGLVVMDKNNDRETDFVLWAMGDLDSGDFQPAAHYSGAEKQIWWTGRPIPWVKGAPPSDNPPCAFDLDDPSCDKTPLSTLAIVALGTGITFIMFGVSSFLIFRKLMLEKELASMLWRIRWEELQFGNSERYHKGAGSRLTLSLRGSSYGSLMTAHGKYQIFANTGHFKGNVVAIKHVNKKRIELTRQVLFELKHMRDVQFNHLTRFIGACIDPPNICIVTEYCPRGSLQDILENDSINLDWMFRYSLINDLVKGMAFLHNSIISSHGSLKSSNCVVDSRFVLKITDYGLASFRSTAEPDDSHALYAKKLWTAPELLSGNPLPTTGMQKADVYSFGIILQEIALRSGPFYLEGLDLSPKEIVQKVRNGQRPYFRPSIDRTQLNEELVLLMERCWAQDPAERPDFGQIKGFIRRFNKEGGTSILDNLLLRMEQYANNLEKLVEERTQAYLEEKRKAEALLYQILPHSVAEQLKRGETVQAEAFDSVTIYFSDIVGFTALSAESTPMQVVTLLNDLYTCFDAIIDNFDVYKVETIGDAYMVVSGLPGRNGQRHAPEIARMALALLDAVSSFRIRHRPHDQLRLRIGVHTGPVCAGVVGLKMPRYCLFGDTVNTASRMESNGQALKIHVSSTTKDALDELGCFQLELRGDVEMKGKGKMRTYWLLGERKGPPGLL
FLuc inh counter: counter-screen for Npr1 antagonists: firefly luciferase inhibitors. purified FLuc enzyme, luminescence, Km substrate. shares compounds with NPR1 antag. Potency, µM (series often up to 57.6 µM), inactives show at the highest dose activity change, negative = inhibition, usual class: inhibitors. 0.7% of 1,400 active; note: 0% is about no effect
GloSensor ctrl: control cell line activity, Npr1 antagonist counter-screen. shares compounds with NPR1 antag. HEK293 GloSensor cGMP, SNP-stimulated, luminescence. Potency, µM (titrated, usually from 57.6 µM), for inactives: at the highest dose activity change, negative = inhibition, hits mostly inhibitors. 69% of 1,400 active. AID 1347051; calls by dose curve; note: % is set by controls: 0 for no effect and ±100 for the full control effect; nearly all actives have a fitted effect of over 70% in size
* = called active by the depositor; i = inactive; ? = inconclusive; . = no result given; [ ] = remark or other dose. Unless noted, calls come from the whole dose curve; as a rule, active = well fitted curve in the direction sought with a large enough effect; inconclusive = small, poorly fitted or top-dose-only effect, or another doubt; inactive = no such curve, though single readings can be large; an effect the other way counts as inactive or inconclusive. Potency is the fitted concentration of half-maximal effect.

SMILES | SNCA expr inh | NPR1 antag | FLuc inh | NIH3T3 tox | HEK cytotox | SNCA viab count | Npr1 antag conf | NPR2 antag | FLuc inh counter | GloSensor ctrl
Cc1nn(C)c(C)c1C(C)NC(=O)c1ccc(CC2CCN(C(=O)C3CC3)CC2)cc1 (stereo not given) | ? | 11.2µM* | i | ? | ? | 8.3% | 17.2µM* | 17.2µM* | 8.1% | 15.3µM*
O=C(CCc1nc2ccccc2s1)N1CCCC(c2nc(C3CCOCC3)no2)C1 (stereo not given) | 3.6% | -14.3% | i | -26.3% | ? | -17.4% | -10.3% | 1.6% | -7.2% | -4.1%
O=C(NCCc1cccnc1)c1cc2n(n1)CC(c1ccc(Br)cc1)OC2 (stereo not given) | 2.2% | 11.2µM* | i | ? | 39.8µM* | -5.2% | 19.3µM* | 19.3µM* | -0.4% | 12.2µM*
Cc1nc(CN2Cc3nc(-c4cnn(Cc5ccccc5)c4)ccc3OCC2=O)cs1 | ? | ? | i | -29.0%[138 µM] | ? | -18.1%[87.6 µM] | . | . | . | .
O=C(c1ccc(F)cc1F)N1CCC2(CC1)N=C(c1ccc(Cl)cc1)NO2 | -18.3% | 14.1µM* | i | ? | ? | -7.2% | 24.3µM* | 24.3µM* | -3.7% | 21.7µM*
CCCCCCN(CCC(=O)NCCc1ccccc1)C(=O)c1cc(C)oc1C | 51.0% | 15.8µM* | i | ? | 8.91µM* | -13.7% | ? | ? | -21.1% | ?
CN1N=C(C(N)=O)CCC1=O | -12.0%[25.6 µM] | . | . | . | . | -5.6%[23.9 µM] | . | . | . | .
Cc1cc(=O)n(CC(=O)Nc2ccc(C)c(F)c2)c(N2CCc3ccccc3C2)n1 | ? | 15.8µM* | i | ? | 8.91µM* | ? | -16.6% | -26.3% | 0.5% | -20.3%
CCN(CC)C(=O)[C@@H]1CCC[C@@H](NS(=O)(=O)c2ccccc2)CN(C)C(=O)C1 | 25.0%[87.6 µM] | 0.7%[70.6 µM] | i | 3.8%[174 µM] | -1.3%[172 µM] | -9.6%[87.6 µM] | . | . | . | .
COC1CC(O[C@H]2CC[C@]3(C)C4CC[C@]5(C)C(C6=CC(=O)OC6)=CCC56OC46CC[C@@H]3C2)OC(C)C1O[C@@H]1O[C@H](CO[C@@H]2O[C@H](CO)[C@@H](O)[C@H](O)[C@H]2O)[C@@H](O)[C@H](O)[C@H]1O (stereo not given in full) | . | . | . | . | . | -36.7%[12.5 µM] | . | . | . | .
Cc1nn2c(c1-c1ccccc1OCc1ccccc1)N(C(=O)Cc1ccc3c(c1)OCO3)CCC2 | -18.4% | 8.91µM* | i | 12.6µM* | 79.4µM* | -11.7% | 10.9µM* | 6.11µM* | 0.7% | -0.6%
O=C(O)c1ccc(CN2CCOC[C@H]2c2ncc(-c3cccnc3)[nH]2)cc1 | ? | 12.0%[70.6 µM] | i | -3.0%[174 µM] | -0.3%[172 µM] | 6.7%[87.6 µM] | . | . | . | .
CCNC(=O)N1CCOc2ccc(CCC(=O)Nc3ccc(C)cc3)cc2C1 | ? | 11.2µM* | i | ? | ? | -2.5%[12.5 µM] | 15.3µM* | 19.3µM* | -14.7% | 12.2µM*
CSc1ccccc1-c1nc(C2CCOC2)no1 (stereo not given) | 59.2% | 3.2% | i | ? | -2.2% | -11.1% | . | . | . | .
Cc1ncnc(N2CCC(CO)(Cc3ccccc3C(F)(F)F)CC2)c1C | -19.5% | 11.2µM* | i | ? | 39.8µM* | ? | 24.3µM* | 24.3µM* | 2.1% | 19.3µM*
CC1=C[C@@H](CNC(=O)CC(C)(C)C)[C@H](C(C)C)C[C@H]1CC(=O)NC1CCCC1 | -3.4%[87.6 µM] | -0.8%[70.6 µM] | i | ? | ? | -26.1%[87.6 µM] | . | . | . | .
CC(C)(C)C(=O)Nc1ccc2nc(SCc3ccccc3)sc2c1 | 97.0% | . | . | . | . | -8.1% | . | . | . | .
Cc1nc([C@@H]2CN(C(=O)C(C)(C)C)C[C@H]2C(N)=O)n[nH]1 | 3.1% | 0.2% | i | i | 0.1% | 8.3% | . | . | . | .
O=C(c1ccc(F)c(Cl)c1)N1CCN(C(=O)c2nnn3c2COC(c2ccccc2)C3)CC1 (stereo not given) | -18.8% | 12.6µM* | i | ? | ? | -11.6% | 21.7µM* | 24.3µM* | 1.0% | 21.7µM*
Cc1noc(C)c1-c1cc2c(c(-c3ccc([S+](C)(=O)[O-])cc3)c1)C(=O)N(C)C2 | 40.4%[87.6 µM] | 7.9%[70.6 µM] | i | ? | -27.1%[172 µM] | -6.9%[87.6 µM] | . | . | . | .
Cc1cc(=O)n(CC(=O)N2CC[C@](C)(O)C(C)(C)C2)c2ccccc12 | -15.7% | 3.0% | i | 3.1% | 0.1% | -2.3% | . | . | . | .
O=C(CCc1nc2ccccc2s1)N1CCC(Cc2noc(-c3ccc(F)cc3)n2)C1 (stereo not given) | ? | 11.2µM* | i | ? | 39.8µM* | ? | 21.7µM* | 21.7µM* | -7.6% | 21.7µM*
COc1cccc(-c2noc(CC3CCN(C(=O)c4ccc(OC)cc4C)CC3)n2)c1 | -18.7% | 3.55µM* | i | ? | ? | -19.4% | 3.43µM* | 4.85µM* | 1.5% | 2.73µM*
O=C1CC2(CCN(C(=O)C3CCN(C(=O)c4ccccc4F)CC3)CC2)Oc2ccccc2N1 | 52.1% | . | . | -22.3% | ? | ? | . | . | . | .
O=S(=O)(c1ccc(F)c(F)c1)N1CCC(n2cnnc2C2CC2)CC1 | 12.0% | 2.8% | i | -10.7% | 0.5% | -1.9% | . | . | . | .
COc1ccc(-c2[nH]nc3ncc(-c4cccc(CO)c4)nc23)c(C)c1 | -0.6%[87.6 µM] | -0.7%[70.6 µM] | i | ? | ? | -15.0%[87.6 µM] | . | . | . | .
COc1ccc(-c2noc(CC3CCN(C(=O)c4cc(F)ccc4F)CC3)n2)cc1 | ? | 7.08µM* | i | ? | ? | -15.9% | 6.85µM* | 6.85µM* | -3.9% | 4.32µM*
O=C(Cn1ccn2nc3c(c2c1=O)CCCCC3)Nc1cc(F)ccc1F | 0.2% | 11.1% | i | -5.9% | ? | 5.1% | . | . | . | .
